Drawing on PubChem BioAssay (NCATS), this text covers Potency and activity change, negative = inhibition for 39 molecules.

Results filed as inconclusive are left out. A call without a number means that no potency is given here. Values without a mark were called inactive. Activity calls are given as the source filed them. The call rests on the fitted dose curve.

Chain of Nucleoprotein (Lymphocytic choriomeningitis virus (strain Armstrong)) (P09992 whole entry, looked up): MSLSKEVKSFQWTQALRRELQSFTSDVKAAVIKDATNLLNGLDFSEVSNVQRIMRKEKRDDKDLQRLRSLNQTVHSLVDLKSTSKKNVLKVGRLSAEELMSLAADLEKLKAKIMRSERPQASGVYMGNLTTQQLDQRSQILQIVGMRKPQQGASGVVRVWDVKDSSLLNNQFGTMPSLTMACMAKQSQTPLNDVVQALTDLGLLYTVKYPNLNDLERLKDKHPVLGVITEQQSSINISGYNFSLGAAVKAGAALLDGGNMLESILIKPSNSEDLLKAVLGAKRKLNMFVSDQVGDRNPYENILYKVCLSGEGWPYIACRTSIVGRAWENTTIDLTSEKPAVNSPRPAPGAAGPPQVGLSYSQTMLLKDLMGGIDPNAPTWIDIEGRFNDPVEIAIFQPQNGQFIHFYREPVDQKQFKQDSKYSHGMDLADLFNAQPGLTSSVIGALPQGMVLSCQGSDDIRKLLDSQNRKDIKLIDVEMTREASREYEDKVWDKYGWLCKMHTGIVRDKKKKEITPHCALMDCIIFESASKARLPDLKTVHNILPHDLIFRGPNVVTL

The test addresses Nucleoprotein (Lymphocytic choriomeningitis virus (strain Armstrong)) (UniProt P09992). The test can be described thus: qHTS for Inhibitors of the Functional Ribonucleoprotein Complex (vRNP) of Lymphocytic Choriomeningitis Arenaviruses (LCMV): LCMV Primary Screen - GLuc reporter signal (AID 1347086). Further: nearly all actives have a fitted effect of over 70% in size. Particulars: LCMV minigenome vRNP cell assay, Gaussia luciferase reporter; series mostly up to 57.5 µM. On the technique in general: Quantitative high-throughput screening tests each substance at several concentrations.
For `O=C1CCCc2c(O)cccc21`, the Potency result is “inactive”.

Take `O=C(O)c1cccnc1`: the Potency result was “inactive”.

As for `COC(=O)C1=C(C)NC(C)=C(C(=O)OCCc2ccc(N3CCN(C(c4ccccc4)c4ccccc4)CC3)cc2)C1c1cccc([N+](=O)[O-])c1` (centres undefined), the Potency result is “inactive”.

In the case of `NC(N)=NS(=O)(=O)c1ccc(N)cc1`, the Potency result is “inactive”.

For `CNCC(O)c1ccc(O)c(O)c1` (centres undefined), the Potency result was “inactive”.

As for `CC(=O)NCc1c(I)c(NC(C)=O)c(I)c(C(=O)O)c1I`, the Potency result is “inactive”.

Take `CN(C)CCc1c[nH]c2ccc(Cn3cncn3)cc12`: the Potency result was “inactive”.

Consider `Cc1ccc(Cl)c(Nc2ccccc2C(=O)O)c1Cl`, for which the Potency result was “inactive”.

Consider `Cc1ccc(-c2ncc(Cl)cc2-c2ccc(S(C)(=O)=O)cc2)cn1`, for which the Potency result is “inactive”.

For the molecule `Cc1nc2ccccn2c(=O)c1CCN1CCC(C(=O)c2ccc(F)cc2)CC1`, the Potency entry was “inactive”.

For `Cn1c(=O)c2[nH]c(Br)nc2n(C)c1=O`, the Potency entry was “inactive”.

With `NC(CS)C(=O)O` (centres undefined), the Potency result was “inactive”.

`CCN1CCC[C@H]1CNC(=O)c1c(O)c(Cl)cc(Cl)c1OC`: the Potency entry is “inactive”.

Consider `CC(=O)NS(=O)(=O)c1ccc(N)cc1`, for which the Potency result was “inactive”.

As for `CC(=O)[C@H]1CC[C@H]2[C@@H]3C=CC4=CC(=O)CC[C@@]4(C)[C@@H]3CC[C@]12C`, the Potency result was “inactive”.

As to `c1ccc(-c2nc[nH]c2-c2ccccc2)cc1`, the Potency entry is “inactive”.

Turning to `COc1ccc2c(c1)c(CC(=O)OC/C=C(\C)CC/C=C(\C)CCC=C(C)C)c(C)n2C(=O)c1ccc(Cl)cc1`, the Potency entry was “inactive”.

For `CCCCOC(=O)c1ccc(O)cc1`, the Potency entry is “inactive”.

With `COc1cc(C(=O)NS(=O)(=O)c2ccccc2C)ccc1Cc1cn(C)c2ccc(NC(=O)OC3CCCC3)cc12`, the Potency result was “inactive”.

Regarding `C[C@]12CCC(=O)C=C1CC[C@H]1[C@@H]3CC[C@](O)(C(=O)CO)[C@@]3(C)C[C@H](O)[C@@]12F`, the Potency result was “inactive”.

For the molecule `Cc1c(N)nc([C@H](CC(N)=O)NC[C@H](N)C(N)=O)nc1C(=O)N[C@H](C(=O)N[C@H](C)[C@@H](O)[C@H](C)C(=O)N[C@H](C(=O)NCCc1nc(-c2nc(C(=O)NCCCCN=C(N)N)cs2)cs1)[C@@H](C)O)[C@@H](O[C@@H]1O[C@@H](CO)[C@@H](O)[C@H](O)[C@@H]1O[C@H]1O[C@H](CO)[C@@H](O)[C@H](OC(N)=O)[C@@H]1O)c1cnc[nH]1`, the Potency result is “inactive”.

With `COc1cnc(NS(=O)(=O)c2ccc(N)cc2)nc1`, the Potency entry is “inactive”.

In the case of `CC[C@H]1OC(=O)[C@H](C)[C@@H](O[C@H]2C[C@@](C)(OC)[C@@H](O)[C@H](C)O2)[C@H](C)[C@@H](O[C@@H]2O[C@H](C)C[C@H](N(C)C)[C@@H]2O)[C@](C)(O)C[C@@H](C)CN(C)[C@H](C)[C@@H](O)[C@]1(C)O`, the Potency result was “inactive”.

Regarding `C/C=C1\[C@H]2C=C(C)C[C@]1(N)c1ccc(=O)[nH]c1C2`, the Potency entry is “inactive”.

For `CCOc1ccc(NS(=O)(=O)c2ccc(N)cc2)nn1`, the Potency entry is “inactive”.

Take `CN1CCC[C@@H]1c1cccnc1`: the Potency result is “inactive”.

Turning to `CC(C)C[C@H](NC(=O)CNC(=O)[C@H](Cc1ccc(O)cc1)NC(=O)[C@H](CO)NC(=O)[C@H](Cc1c[nH]c2ccccc12)NC(=O)[C@H](Cc1cnc[nH]1)NC(=O)[C@@H]1CCC(=O)N1)C(=O)N[C@@H](CCCN=C(N)N)C(=O)N1CCC[C@H]1C(=O)NCC(N)=O` (stereo in doubt), the Potency entry was “inactive”.

In the case of `CC(C)c1ccc2oc3nc(N)c(C(=O)O)cc3c(=O)c2c1`, the Potency result was “inactive”.

For `C=CC(N)CCC(=O)O` (centres undefined), the Potency result is “inactive”.

In the case of `CCCCCCCCCCCCCCCCCC(=O)O`, the Potency entry is “inactive”.

With `Cc1onc(-c2ccccc2)c1-c1ccc(S(N)(=O)=O)cc1`, the Potency result was “inactive”.

`CCC(C)(CN(C)C)OC(=O)c1ccccc1` (centres undefined): the Potency entry is “inactive”.

Regarding `Nc1ccc(/C=C/c2ccc(N)cc2S(=O)(=O)O)c(S(=O)(=O)O)c1`, the activity change, negative = inhibition is 15.6% [at 0.757 µM].

`CC(C)(C)NCC(O)COc1cccc2c1C[C@H](O)[C@H](O)C2` (some centres undefined): the Potency entry is “inactive”.

For `Cc1cc(=O)n(-c2ccccc2)n1C`, the Potency result is “inactive”.

Consider `Cc1cnc(NC(=O)C2=C(O)c3ccccc3S(=O)(=O)N2C)s1`, for which the Potency result is “inactive”.

On to `O=C(O)[C@@H]1CSCN1`, for which the Potency result was “inactive”.

With `COP(=O)(OC)OC(c1ccc(Cl)cc1)P(=O)(OC)OC` (centres undefined), the Potency result was “inactive”.

For `CC[C@]12CCCN3CCc4c(n(c5ccccc45)[C@@](O)(C(=O)OC)C1)[C@@H]32`, the Potency entry is “inactive”.
